# According to PubChem BioAssay AID1347075 (National Center for Advancing Translational Sciences (NCATS), 2019):
# About 5,500 (1.4%) of roughly 400,000 compounds were called active. Another 9% or so got no clear call; they are omitted. Only a selection was taken, and actives are over-represented in it overall. Values without a mark were called inactive. Calls come from the whole dose curve; as a rule, active = well fitted cell-killing curve with a large enough effect; inconclusive = small, poorly fitted or top-dose-only effect, or effect the other way; inactive = flat fitted curve, though single readings scatter.
# Assay: qHTS assay for MDR1-selective chemotherapeutics: Primary screen using the parental adenocarcinoma cell KB-3-1; note: nearly all actives have a fitted effect of over 60% in size
# Settings: KB-3-1 viability, CellTiter-Glo ATP luminescence, 72 h; series mostly up to 46.1 µM; activity change, negative = cytotoxic: at the top concentration
# Outline: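 Cells are dispensed, compounds pinned in, plates held at 37 °C for 72 h, then CellTiter-Glo is added and luminescence read after 10 minutes. Cell line: parental KB-3-1 in phenol-red-free DMEM, 10% FBS.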
# % is set by controls: 0 for no effect and ±100 for the full control effect; potency is the fitted concentration of half-maximal effect.
SMILES,"activity change, negative = cytotoxic",Potency
COc1ccc(-c2c(C)nn3c(N4CCC(C(=O)NCCC(C)C)CC4)cc(C)nc23)cc1OC,-6.48%,–
COc1ccc(NS(=O)(=O)c2ccc(NC(C)=O)cc2)cc1OC,–,14.6 µM (active)
COc1cccc(-c2nnc(SCCOc3ccc4c(C)cc(=O)oc4c3)o2)c1,6.22%,–
CCOC(=O)C(Cc1ccccc1)NC(=O)CCc1c(C)nc2c(c(C)nn2-c2ccc(C)c(C)c2)c1C (centres undefined),6.17%,–
Cn1c(=O)c2c(nc(SCC(=O)Nc3ccc(F)cc3)n2Cc2ccc(Cl)cc2)n(C)c1=O,-5.05%,–
COc1cc(C2CC(=O)Oc3cc(OC)c(OC)c(OC)c32)cc(OC)c1OC (centres undefined),0%,–
CCOc1ccc(CNC(=O)c2cccc(Nc3nc4ccccc4n4nnnc34)c2)cc1OC,-1.42%,–
CCOC(=O)c1c(C)[nH]c(C(=O)COc2ccc3c(c2)OCO3)c1C,6.21%,–
Cc1ccc(C)c(Cn2c(C)c(CNCc3ccc(F)cc3)c(C(=O)O)c2C)c1,5.57%,–
CCOC(=O)C1CCCN(S(=O)(=O)c2cc(-c3cc(C)no3)ccc2OC)C1 (centres undefined),23.2%,–
Cc1cc(C)cc(NS(=O)(=O)c2ccc(-c3cc(C)no3)s2)c1,–,3.26 µM (active)
CCc1cccc(-n2nnc(-c3nsc(NC(=O)c4ccc(C)cc4)n3)c2C)c1,0.369%,–
CCOC(=O)N1CCN(C(=O)COCc2cc(-c3ccc4c(c3)OCO4)on2)CC1,-9.83%,–
COC(=O)C1C(=O)NCC1c1ccc(C)cc1 (centres undefined),16.2%,–
CC1CCN(c2ccc(C(=O)NCc3ccc4c(c3)OCO4)cc2[N+](=O)[O-])CC1,3.15%,–
CCCCC(CCCC)c1ccc(C=Nc2ccc(/C=C/c3ccnc4ccccc34)cc2)cc1,0%,–
COc1ccc(Cl)cc1NC(=O)CSc1nc(-c2cccs2)cc(C(F)(F)F)n1,-13.2%,–
N#Cc1ccc[n+](CC(=O)c2ccc(F)cc2)c1,11%,–
CCN(CC)S(=O)(=O)c1nnc(NC(=O)COc2ccccc2Cl)s1,11.8%,–
COc1ccc(-c2noc(CCC(=O)N(C)c3ccccc3C)n2)cc1,4.45%,–
O=C(Nc1nc2ccc([N+](=O)[O-])cc2s1)c1ccc(S(=O)(=O)N2CCCc3ccccc32)cc1,–,2.06 µM (active)
CCOC(=O)C1C(C)C(C(C)(C)C)N(S(=O)(=O)c2ccc(C)cc2)C1c1ccccc1 (centres undefined),–,23.1 µM (active)
CC(C)(C)NCc1cc(Br)ccc1OC1CCCC1,-6.93%,–
Cc1ccc(CCC(=O)Nc2ncc(Cc3cc(Cl)ccc3Cl)s2)o1,–,1.16 µM (active)
CCCCc1c(-c2ccc(Br)cc2)ncn1CCc1ccccc1OC,–,16.4 µM (active)

SMILES,"activity change, negative = cytotoxic",Potency
Clc1ccc2nc(-c3ccccc3)nc(C(Cl)Cl)c2c1,–,3.26 µM (active)
CCOC(=O)c1cc(-c2sc(NC(=O)c3ccccc3)nc2C)n(CCO)n1,-1.47%,–
N#Cc1nc(/C=C/c2ccc(F)cc2)oc1NCc1ccc(F)cc1,2.53%,–
CCc1ccc(S(=O)(=O)n2ccnc2)cc1,16.3%,–
CCOc1ccccc1N(C)C(=O)c1cc2c(s1)-c1ccccc1OC2,3.52%,–
COc1ccc(N(C)C(=O)C2CCN(S(=O)(=O)c3cc(Br)cc4c3N(C(C)=O)CC4)CC2)cc1,7.14%,–
COc1ccc(-c2csc(-c3c(N)c(C(=O)c4ccc(OC)c(OC)c4)n4ccccc34)n2)cc1,-8.22%,–
COc1ccccc1NC(=O)C1=C(C)Nc2nc(SCC(=O)c3ccc(C)cc3)nn2C1c1ccccc1C (centres undefined),19.5%,–
COc1ccccc1CNC(=O)c1ccc(NC(=O)N2CC(C)Sc3ccccc32)cc1 (centres undefined),2.43%,–
CCN1/C(=C/c2ccc3ccc(C)cc3[n+]2CC)Sc2ccccc21,–,2.59 µM (active)
Cc1ccc2nc(CNC(=O)c3ccccc3)[nH]c2c1,2.91%,–
CCS(=O)(=O)c1ncc(N(Cc2ccc(F)cc2)Cc2ccco2)c(C(=O)Nc2cc(C)ccc2C)n1,6.09%,–
C=CCn1c(SCc2c(C)noc2C)nc2sc3c(c2c1=O)CCC(C)C3 (centres undefined),–,4.11 µM (active)
COc1cccc(C(c2c(O)cc(C)n(Cc3ccco3)c2=O)N2CCN(c3ccccc3)CC2)c1 (centres undefined),3.01%,–
COc1ccc(NC(=O)c2cnc(Nc3ccc(C)c(Cl)c3)c3ccccc23)cc1OC,13.9%,–
CCOc1ccc(OCC)c(NS(=O)(=O)c2ccc3[nH]c(=O)ccc3c2)c1,13.8%,–
COc1ccccc1NC(=O)c1cc(S(=O)(=O)NCCc2ccccc2)ccc1F,1.79%,–
COc1ccc(-c2nc3c(s2)CCc2onc(-c4ccc(OC)cc4)c2-3)cc1,–,20.6 µM (active)
Cc1cc(Cl)ccc1NC(=S)N1CCC(C(N)=O)(N2CCCCC2)CC1,2.27%,–
COc1ccccc1CC1(C)C(=O)Nc2ccc(OC(F)(F)F)cc21 (centres undefined),0%,–
Cc1nn(-c2ccccc2)c(C)c1NC(=O)COC(=O)c1cc(Cl)ccc1O,9.05%,–
O=C(/C=C/c1ccc(Cl)cc1)N1CCN(c2ccccc2[N+](=O)[O-])CC1,6.08%,–
CC(C)C(=O)Nc1cccc(NC(=O)c2ccc([N+](=O)[O-])cc2Cl)c1,1.16%,–
CSc1nc(-c2ccccc2)nc(C(Cl)Cl)n1,–,2.91 µM (active)
Cn1ccc(=NC=C(C#N)C#N)c2ccccc21,-7.89%,–

SMILES,"activity change, negative = cytotoxic",Potency
COc1cccc(N2CCN(S(=O)(=O)c3ccc4c(c3)CCCN4C(C)=O)CC2)c1,-3.09%,–
COc1cc(CNCCSc2nnnn2C)ccc1OCc1ccc(Cl)cc1Cl,-17.7%,–
CCOC(=O)c1cc(-c2ccc(OC)c(S(=O)(=O)Nc3ccc(OC)cc3OC)c2)on1,3.89%,–
Cc1cccn2c(=O)c3cc(C(=O)NCCN4CCOCC4)c(=N)n(Cc4cccnc4)c3nc12,–,8.2 µM (active)
CC1CCN(S(=O)(=O)c2ccc3c(ccn3CCC(=O)NCc3ccc(N(C)C)cc3)c2)CC1,0.784%,–
O=C(NCC(c1ccco1)S(=O)(=O)c1cccs1)c1ccc(F)cc1 (centres undefined),8.37%,–
CCOC(=O)c1c(NC(=O)CSc2cn(CCNC(=O)c3cccc(C(F)(F)F)c3)c3ccccc23)sc2c1CCC2,9.88%,–
CCC(=O)N1CCc2cc(Br)cc(S(=O)(=O)NCc3ccc(Cl)cc3)c21,-8.85%,–
COc1ccc(NC(=O)CCN2CCN(CCO)CC2)cc1,10.1%,–
CCOC(=O)CCP(=O)(O)C(O)(c1ccccc1)c1ccccc1,2.06%,–
CCCC(=O)Nc1cccc(NC(=S)NC(=O)C(C)Oc2ccc(Cl)cc2Cl)c1 (centres undefined),2.78%,–
COc1ccccc1NC(=O)c1cc(C2CC2)nc2c1c(C)nn2-c1ccc(C)cc1,4.13%,–
CCN(CC)S(=O)(=O)c1ccc(N(C)Cc2ccc(C(F)(F)F)cc2)nc1,–,10.3 µM (active)
Cc1cccc(Nc2nc(C)nc(N)c2S(=O)(=O)c2ccccc2)c1,3.43%,–
CCN1/C(=C\c2ccc3ccccc3[n+]2CC)Sc2cc(C)ccc21,–,4.61 µM (active)
COc1ccccc1NC(=O)C(=O)c1cc(C)n(-c2ccccc2F)c1C,-19.3%,–
CCOc1ccc(OCC)c(NC(=O)c2cc(C)nc3c2c(C)nn3-c2cccc(Cl)c2C)c1,-0.861%,–
CCOc1ccc(NC(=O)C(=O)NCCc2csc3nc(-c4ccccc4F)nn23)cc1,7.86%,–
CC(C)(C)OC(=O)N(Cc1ccco1)S(=O)(=O)c1ccccc1Br,-12.7%,–
Cc1ccc(Cn2cc(CN3CC(N4CCN(C)CC4)CS3(=O)=O)nn2)cc1 (centres undefined),10.6%,–
COc1cc2c(cc1OC)CN(C(=O)c1cc(S(=O)(=O)N3CCCCC3)ccc1Cl)CC2,0%,–
Nc1ccccc1N,6.52%,–
Cc1ccc(Cn2c(C)c3cnn(CC(=O)NCc4ccccn4)c(=O)c3c2C)cc1,-23.7%,–
O=c1c2ccccc2n(Cc2cccc(Cl)c2)c(=O)n1Cc1ccccc1,-13.5%,–
CCOc1ccc(CNC(=O)c2ccc3nc(CC)c(CC)nc3c2)cc1OC,-9.86%,–

SMILES,"activity change, negative = cytotoxic",Potency
CCN(CC)c1ccc(NC(=O)CN2CCN(CC(=O)Nc3ccc(Cl)cc3)CC2)cc1,-6.2%,–
Cc1cc(C)n2ncc(C(=O)Nc3cccc(C#N)c3)c2n1,0% [at 9.22 µM],–
CCOC(=O)c1c(NC(=O)c2cc(-c3ccc(Cl)cc3)on2)sc2c1CCCC2,8.01%,–
CCCc1ccc(OCc2ccc(C(=O)N/N=C/c3cccc([N+](=O)[O-])c3)o2)c(OC)c1,–,18.4 µM (active)
CCN(Cc1ccccc1)Cc1c(O)ccc2c(=O)c(-c3ccc(Cl)cc3Cl)coc12,1.32%,–
N#Cc1ccc[n+](CC(=O)c2ccc(O)c(O)c2)c1,24.8%,–
O=[N+]([O-])c1ccc(NS(=O)(=O)c2ccccc2)c(Cl)c1,–,16.4 µM (active)
O=C(c1ccc(C(F)(F)F)cc1)N1CCC(=O)N([C@H](COCc2ccccc2)Cc2ccccc2)CC1,0.135%,–
Cc1ccc(Cl)cc1NC(=O)C(C)n1nnc2sc(-c3ccccc3)cc2c1=O (centres undefined),-2.42%,–
CC(=O)c1c(C)[nH]c(C(=O)COC(=O)CCOc2ccc(C)cc2)c1C,-18.7%,–
Cn1c(-c2ccc(C(=O)c3ccccc3)s2)nc2ccccc21,-3.28%,–
Cc1nc2sc(C(=O)c3ccccc3)c(N)c2c2c1CCCC2,–,23.1 µM (active)
COC(=O)Cc1[nH]n(-c2nc3ccccc3s2)c(=O)c1C(C)=Nc1ccc(OC)cc1,–,9.2 µM (active)
C[C@H]1CN(c2ccc(Br)cc2)C(=O)[C@@H]1CC(=O)Nc1ccc(Br)cc1,-11.2%,–
COc1ccc(CCNC(=O)c2cc3cccc4c3n2CC(C)S4)c(OC)c1OC (centres undefined),-27.6%,–
CCOC(=O)CSC1=Nc2ccccc2C2=NC(CCC(=O)NCc3ccc(F)cc3)C(=O)N12 (centres undefined),27.5%,–
O=C(Cn1cnc2c(cnn2-c2ccccc2)c1=O)NCc1ccccc1,–,8.2 µM (active)
CN(CCC#N)c1ccc(C=O)cc1,0%,–
COc1ccc(Cn2c(=O)sc3ccccc32)cc1OC,–,14.6 µM (active)
CCCCOC(=O)CSc1ncnc2sc3c(c12)CCC(C)C3 (centres undefined),-2.69%,–
Cc1ccc2nc(NC(=O)c3nc(SCc4ccccc4F)ncc3Cl)sc2c1,4.47%,–
Cc1ccc(-n2c(SCC(=O)Nc3cccc(F)c3)nc3c(oc4ccccc43)c2=O)cc1C,-1.05%,–
Cc1nc2c(c(C)nn2-c2ccccc2)c(C)c1CCC(=O)NCCc1ccc(Cl)cc1,4.93%,–
O=C(Nc1nnc(Cc2ccc(Cl)cc2)s1)c1cccnc1,1.48%,–
